From PubChem BioAssay AID651711 (Broad Institute, 2012)
Several values for one entry are separate records, joined by “and”; a condition that tells them apart may be missing. Identical values can stand only once. In all, about 350,000 compounds went through this assay and about 180 (0.051%) were called active.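 Rule for the calls: active = mean replicate inhibition above about 25%, with every replicate also reaching it (limit read from the data, passing the limit was not always enough); inconclusive = only one of those two criteria met; inactive = neither criterion met.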 For the sample, actives were picked, then their nearest neighbours and some compounds at random. More than one record can exist for a structure, and the calls need not agree.

The molecules below were run against Protein disulfide-isomerase A6 (Homo sapiens) (UniProt Q15084) (assay: inhibitors of ERp5-driven insulin aggregation, primary screen, biochemical, turbidity, absorbance 650 nm, single point (AID 651711)). Conditions: 90 min, at 9.99 µM, stronger effect = higher value.
Protein disulfide-isomerase A6 (Homo sapiens), sequence (Q15084 whole entry, looked up): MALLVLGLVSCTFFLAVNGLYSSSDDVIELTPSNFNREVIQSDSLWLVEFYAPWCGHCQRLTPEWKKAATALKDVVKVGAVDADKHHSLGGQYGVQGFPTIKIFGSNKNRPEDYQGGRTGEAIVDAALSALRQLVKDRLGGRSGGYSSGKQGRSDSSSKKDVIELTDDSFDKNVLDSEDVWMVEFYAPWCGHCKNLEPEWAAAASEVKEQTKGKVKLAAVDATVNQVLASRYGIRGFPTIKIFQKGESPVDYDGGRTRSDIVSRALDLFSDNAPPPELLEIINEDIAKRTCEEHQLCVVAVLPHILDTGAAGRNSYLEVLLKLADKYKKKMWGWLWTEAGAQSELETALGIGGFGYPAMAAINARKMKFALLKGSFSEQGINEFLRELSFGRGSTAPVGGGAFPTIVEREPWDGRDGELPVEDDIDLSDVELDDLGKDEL

SMILES | inhibition
O=C(Cc1ccccn1)NCC[C@H]1CC[C@H](NC(=O)Nc2ccc(F)cc2)[C@@H](CO)O1 | -0.166% (inactive)
Cc1ccccc1C(=O)N[C@H](C(=O)N1CCC[C@H]1C(=O)NCc1ccccc1)C(C)C | 5.11% (inactive)
CCCNC(=O)N(C)C[C@H]1Oc2cc(-c3ccncc3)ccc2S(=O)(=O)N([C@H](C)CO)C[C@@H]1C | 1.24% (inactive)
CC(C)NC(=O)N1[C@H](C#N)[C@H](c2ccc(C#CC3CCCCC3)cc2)[C@H]1CO | -0.752% (inactive)
C[C@@H]1CN([C@@H](C)CO)C(=O)c2cccc(NS(=O)(=O)c3ccc(F)cc3)c2O[C@@H]1CN(C)Cc1ccc(C(=O)O)cc1 | 0.602% (inactive)
C[C@H]1CN([C@@H](C)CO)C(=O)c2cccc(NC(=O)Nc3ccc(F)cc3)c2O[C@@H]1CN(C)C(=O)Nc1ccc2c(c1)OCO2 | 4.97% (inactive)
C[C@@H]1CCCCO[C@H](CN(C)S(=O)(=O)c2ccc(Cl)cc2)[C@@H](C)CN([C@H](C)CO)C(=O)c2cc(NC(=O)Nc3ccc4c(c3)OCO4)ccc2O1 | 0.772% (inactive)
COCC(=O)N[C@@H]1C=C[C@@H](CC(=O)N2CCCCC2)O[C@@H]1CO | -2.02% (inactive)
O=C(Nc1cccc(F)c1)N1CC(=O)N2[C@H](C1)[C@H](c1ccc(-c3ccccc3F)cc1)[C@@H]2CO | -0.993% (inactive)
C/C=C/c1ccc([C@H]2[C@@H](CO)N(C(=O)C3CC3)[C@@H]2CNC(=O)NC(C)C)cc1 | -0.982% (inactive)
CCC(=O)N(C)C[C@@H]1Oc2cc(C#C[C@H](C)O)ccc2S(=O)(=O)N([C@@H](C)CO)C[C@H]1C | -0.347% (inactive)
O=C(C[C@@H]1CC[C@@H]2[C@H](COC[C@H](O)CN2C(=O)Cc2ccccc2)O1)NC1CCC1 | 9.77% (inactive)
CCCNC(=O)N(C)C[C@H]1Oc2cc(C#C[C@@H](C)O)ccc2S(=O)(=O)N([C@H](C)CO)C[C@H]1C | -12.1% (inactive)
Cc1cccc(S(=O)(=O)N(C)C[C@@H]2OCc3cnnn3CCCC(=O)N([C@H](C)CO)C[C@@H]2C)c1 | -3.09% (inactive) and 0.225% (inactive) and -3.77% (inactive)
COc1ccc(CN2C[C@@H](C)[C@H](OC)CN(C)C(=O)c3cc(NC(C)=O)ccc3OC[C@@H]2C)cc1 | 4.2% (inactive)
CN(C)C(=O)C[C@@H]1C=C[C@H](NC(=O)Nc2cccc(F)c2)[C@H](CO)O1 | 0.18% (inactive)
C[C@H](CO)N1C[C@H](C)[C@@H](CN(C)Cc2ccc(C(=O)O)cc2)Oc2ccc(NS(=O)(=O)c3cn(C)cn3)cc2CC1=O | -1.33% (inactive)
COCC#Cc1cnc2c(c1)C(=O)N([C@H](C)CO)C[C@H](C)[C@H](CN(C)C(=O)CCN1CCCCC1)O2 | -2% (inactive)
Cc1cccc(S(=O)(=O)N(C)C[C@H]2OCc3cnnn3CCCC(=O)N([C@@H](C)CO)C[C@H]2C)c1 | -7.22% (inactive) and 27.4% (active)
COc1ccccc1C#Cc1cnc2c(c1)C(=O)N([C@@H](C)CO)C[C@@H](C)[C@@H](CN(C)C(=O)CN(C)C)O2 | -1.98% (inactive)
COc1ccc(NC(=O)N(C)C[C@@H]2Oc3ccc(NS(=O)(=O)c4ccc(OC)cc4)cc3CC(=O)N([C@H](C)CO)C[C@H]2C)cc1 | 8.49% (inactive)

SMILES | inhibition
C[C@@H]1CN([C@@H](C)CO)C(=O)c2cc(NC(=O)CCCN(C)C)ccc2O[C@@H](C)CCCCO[C@@H]1CN(C)S(=O)(=O)c1ccc(Cl)cc1 | 0.282% (inactive)
C[C@H]1CN([C@@H](C)CO)C(=O)c2cccc(NC(=O)c3cnccn3)c2O[C@H]1CN(C)C(=O)Nc1ccccc1 | 2.81% (inactive)
COc1ccccc1C#Cc1cnc2c(c1)C(=O)N([C@H](C)CO)C[C@H](C)[C@H](CN(C)S(=O)(=O)c1cn(C)cn1)O2 | -2.62% (inactive)
COc1ccc(S(=O)(=O)Nc2ccc3c(c2)CC(=O)N([C@H](C)CO)C[C@@H](C)[C@@H](CN(C)C(=O)Nc2cccc4ccccc24)O3)cc1 | 11.8% (inactive)
C[C@@H]1CCCCO[C@H](CN(C)Cc2ccc(Cl)c(Cl)c2)[C@@H](C)CN([C@H](C)CO)C(=O)c2cc(NS(=O)(=O)c3cn(C)cn3)ccc2O1 | 1.36% (inactive)
Cc1noc(C)c1S(=O)(=O)N(C)C[C@H]1Oc2ccc(NS(=O)(=O)c3cccs3)cc2C(=O)N([C@H](C)CO)C[C@H]1C | -0.984% (inactive)
Cc1ccc(S(=O)(=O)N(C)C[C@@H]2Oc3ccc(NC(=O)c4ccncc4)cc3CC(=O)N([C@H](C)CO)C[C@H]2C)cc1 | -4.73% (inactive)
N#C[C@@H]1[C@H](c2ccccc2-c2ccccc2F)[C@@H](CO)N1C(=O)c1ccccn1 | -2.07% (inactive)
C[C@@H]1CN([C@@H](C)CO)C(=O)Cc2cc(NC(=O)C3CCCCC3)ccc2O[C@@H]1CN(C)Cc1ccc(C(=O)Nc2ccccc2N)cc1 | -3.91% (inactive)
CN(C)C(=O)[C@@H]1[C@@H](CO)[C@@H]2Cn3c(ccc(-c4ccncc4)c3=O)[C@H]1N2C(=O)NC1CCCC1 | -2.64% (inactive)
C[C@@H]1CN([C@@H](C)CO)C(=O)Cc2cc(NC(=O)Cc3cn(C)c4ccccc34)ccc2O[C@H]1CN(C)C(=O)NC1CCCCC1 | 5.6% (inactive)
C[C@H](CO)N1C[C@H](C)[C@H](CN(C)S(=O)(=O)c2cccc(F)c2)OCc2cnnn2CCCC1=O | -5.61% (inactive)
CCC(=O)N(C)C[C@@H]1Oc2cc(-c3ccc(OC)cc3)ccc2S(=O)(=O)N([C@@H](C)CO)C[C@H]1C | 0.0355% (inactive)
COCC(=O)N[C@@H]1C[C@@H]2O[C@@H](CO)CC[C@@H]2O[C@@H]1CCc1ccc(-c2ccccc2)cc1 | -0.551% (inactive)
CCC(=O)Nc1ccc2c(c1)OC[C@@H](C)N(Cc1cncnc1)C[C@H](C)[C@@H](OC)CN(C)C2=O | 1.32% (inactive)
C[C@@H]1CN([C@@H](C)CO)C(=O)Cc2cc(NC(=O)Nc3cccc4ccccc34)ccc2O[C@H]1CN(C)S(=O)(=O)c1ccc(Cl)cc1 | -3.03% (inactive)
COc1ccc2c3c(n(C)c2c1)[C@@H](CO)NCC31CCN(CC2CCCC2)CC1 | 1.66% (inactive)
COCC#Cc1ccc([C@@H]2[C@@H](CO)N3C(=O)CN(C(=O)C4CCCC4)C[C@@H]23)cc1 | 0.681% (inactive)
CO[C@@H]1CC[C@@H]2CCOc3c(C#N)cccc3C(=O)N(C)C[C@@H](OC)[C@@H](C)C(=O)N(C)C[C@H]1O2 | 0.649% (inactive)
C[C@H](CO)N1C[C@H](C)[C@@H](CN(C)CC2CC2)OCCCC[C@H](C)Oc2ccc(NC(=O)Nc3ccccc3)cc2C1=O | 2.55% (inactive)
CN(C)CC(=O)N1[C@@H](CO)[C@H](c2ccccc2)C12CN(C(=O)c1cccc(F)c1)C2 | 2.27% (inactive)

SMILES | inhibition
CN(C)CC(=O)Nc1ccc2c(c1)[C@H]1C[C@H](CC(=O)NCc3ccccn3)O[C@@H](CO)[C@H]1O2 | -3.52% (inactive)
CCC(=O)N1CC(=O)N2[C@H](CO)[C@@H](c3ccc(-c4ccc(C(=O)N(C)C)cc4)cc3)[C@@H]2C1 | -1.19% (inactive)
C[C@@H]1CN([C@H](C)CO)C(=O)Cc2cc(NC(=O)Cc3cn(C)c4ccccc34)ccc2O[C@@H]1CN(C)Cc1ccc(C(F)(F)F)cc1 | -1.92% (inactive)
COc1ccc2c3c(n(C)c2c1)[C@@H](CO)N(C(=O)CN1CCOCC1)CC31CN(C(=O)CC2CC2)C1 | -0.576% (inactive)
COCCNC(=O)C[C@@H]1CC[C@H]2[C@H](COc3ccc(NS(=O)(=O)c4ccc(Cl)cc4)cc3C(=O)N2C)O1 | 6.32% (inactive)
CCC(=O)N1C[C@@H](O)COC[C@H]2O[C@H](CC(=O)NCC3CCCCC3)CC[C@@H]21 | -3.78% (inactive)
Cn1cnc(S(=O)(=O)N2C[C@@H](O)COC[C@H]3O[C@@H](CC(=O)NCc4ccc(F)cc4)CC[C@@H]32)c1 | -0.766% (inactive)
Cc1ccc(S(=O)(=O)Nc2ccc3c(c2)C(=O)N([C@@H](C)CO)C[C@H](C)[C@H](CN(C)C(=O)Nc2ccc(C(F)(F)F)cc2)O3)cc1 | -3.11% (inactive)
C/C=C/c1ccc([C@@H]2[C@H](CO)N(C(=O)c3cnccn3)C23CN(C(C)=O)C3)cc1 | -4.61% (inactive)
CC(C)C#Cc1cnc2c(c1)C(=O)N([C@H](C)CO)C[C@@H](C)[C@H](CN(C)Cc1ccccc1)O2 | -2.64% (inactive)
COc1ccccc1S(=O)(=O)N1C[C@@H](O)COC[C@H]2O[C@H](CC(=O)O)CC[C@@H]21 | -5.9% (inactive)
Cc1ccccc1S(=O)(=O)N[C@@H]1CC[C@H](CCn2cc(-c3ccc(F)cc3)nn2)O[C@@H]1CO | 0.302% (inactive)
Cc1ccc(S(=O)(=O)N(C)C[C@@H]2Oc3ccc(N(C)C)cc3C(=O)N([C@@H](C)CO)C[C@H]2C)cc1 | -2.31% (inactive)
CCC(=O)N(C)C[C@H]1[C@H](c2ccc(-c3ccccc3F)cc2)[C@@H](CO)N1C(C)=O | -0.23% (inactive)
CC(C)NC(=O)N1CC2(C1)[C@H](c1ccccc1)[C@H](CO)N2C(=O)C1CCOCC1 | 0.292% (inactive)
C/C=C/c1ccc2c(c1)O[C@H](CN(C)C(=O)Cc1ccccn1)[C@H](C)CN([C@H](C)CO)S2(=O)=O | -3.16% (inactive)
O=C(c1cccc(F)c1)N1CC[C@@H]2[C@@H](CO)Nc3ccc(C#Cc4cccc(F)c4)cc3[C@@H]21 | -3.07% (inactive)
CCNC(=O)[C@H]1[C@H](CO)[C@H]2Cn3c(ccc(/C=C/c4ccccc4)c3=O)[C@@H]1N2C(=O)C1CCC1 | -5.59% (inactive)
COc1ccc(S(=O)(=O)Nc2ccc3c(c2)CC(=O)N([C@H](C)CO)C[C@H](C)[C@H](CN(C)C(=O)Nc2ccccc2)O3)cc1 | 64.1% (active)
